In PubChem BioAssay AID720626 (Broad Institute, 2013):
Records with an inconclusive call do not appear. Activity calls are given as the source filed them.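 Rule for the calls: active = all three exposure times show falling viability signal with fitted midpoint dose at most twice top tested dose; inconclusive = calls differ across the three exposure times; inactive = all three exposure times inactive.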

Test: SR lymphoma cell cytotoxicity, late-stage follow-up, mechanism study for HRAS target identification, Alamar Blue fluorescence, several timepoints, dry powder (AID 720626)

SMILES | outcome
Cc1onc(C(=O)N2CCN(C(c3ccncc3)c3ccncc3)CC2)c1[N+](=O)[O-] | inactive
CCC(=O)N(c1ccc(OC)c(Cl)c1)C(C(=O)NCCc1ccccc1)c1cccs1 (configuration not stated) | inactive
